# The sample as a whole holds a higher share of hits than the screen did.
# TbREL1 inh – TbREL1 RNA ligase inhibitors, primary screen, biochemical, FRET fluorescence; RNA-editing ligase 1, mitochondrial (Trypanosoma brucei brucei), P86926; TbREL1 RNA ligation; inhibition, % at 9.66 µM; actives 0.49% (n = 89,000); AID 1117264, 2014;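 active = inhibition above the mean inhibition across all screened compounds plus 3 SD, cut at about 11% in these data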;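 note: 0% = plate median of test wells and 100% = NSC42067 control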
# Target sequence (P86926 whole entry, looked up): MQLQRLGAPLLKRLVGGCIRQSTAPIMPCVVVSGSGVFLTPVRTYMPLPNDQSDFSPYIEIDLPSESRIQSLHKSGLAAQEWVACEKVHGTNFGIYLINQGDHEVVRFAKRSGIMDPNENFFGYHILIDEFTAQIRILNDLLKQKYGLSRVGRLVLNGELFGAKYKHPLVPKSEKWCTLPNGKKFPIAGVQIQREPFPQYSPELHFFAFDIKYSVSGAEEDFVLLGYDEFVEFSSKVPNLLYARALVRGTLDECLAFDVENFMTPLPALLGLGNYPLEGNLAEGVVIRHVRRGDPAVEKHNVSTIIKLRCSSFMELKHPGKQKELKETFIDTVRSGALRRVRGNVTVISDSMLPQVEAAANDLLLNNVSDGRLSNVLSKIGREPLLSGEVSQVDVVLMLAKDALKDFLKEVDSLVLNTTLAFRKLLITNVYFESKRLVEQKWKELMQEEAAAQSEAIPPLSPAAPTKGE
# TbREL1 confirm – TbREL1 RNA ligase inhibitors, confirmation, biochemical, FRET fluorescence, triplicate | shares compounds with TbREL1 inh | TbREL1 RNA ligation | inhibition, % at 9.66 µM | actives 37% (n = 390);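 active = mean inhibition across replicates above a set limit taken from the earlier primary screen, cut at about 11% in these data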;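 note: 0% = REL1 with substrate and DMSO and 100% = REL1 plus control inhibitor NSC42067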
# Starred values were filed as active, the others as inactive.
SMILES,TbREL1 inh,others
C[C@@H]1CN([C@@H](C)CO)C(=O)c2cccc(NC(=O)Nc3cccc4ccccc34)c2O[C@H]1CN(C)S(=O)(=O)c1ccc2c(c1)OCCO2,-6.6,
O=C(CSc1nnc(-c2cccs2)o1)c1ccc(F)cc1,-0.1,
Cc1ccc(C(=O)C2COC(=O)C2)cc1 (stereo not drawn),20.5*,TbREL1 confirm=4.9
COCCNc1nc(NCc2cccs2)nc2ccsc12,0.7,
C=CCN1C(=O)[C@H](CC(=O)NCc2cccc(C(F)(F)F)c2)[C@@]2(C(=O)OCC)CCCC=C12,-1.1,
O=C(c1sc2cc([N+](=O)[O-])ccc2c1Cl)N1CCCCC1,-0.4,
C[C@@H]1CN([C@@H](C)COC(=O)C(C)(C)C)C(=O)c2cc(NC(=O)Nc3ccccc3)ccc2O[C@@H](C)CCCCO[C@H]1CN(C)S(=O)(=O)c1ccc(F)cc1,6.1,
CC(=O)NC(c1cccs1)c1cc(F)c2cccnc2c1O (stereo not drawn),-0.1,
CCCCCCNC(=O)c1c(N)[nH]c(C(=O)c2ccccc2)c1-c1ccc(O)cc1,4.0,
COC(=O)[C@]12C[C@H](CC(=O)NCc3ccc(OC)c(OC)c3)C(=O)N(CCC3=CCCCC3)C1=C[C@H](C1CCCC1)O[C@@H]2C,-2.0,
COc1ccc(OC)c(S(=O)(=O)N2CCCCC2C(=O)N2CCN(Cc3ccc(F)cc3)CC2)c1 (stereo not drawn),-2.5,
CCN(CC)CCn1c(=N)n(CC(O)COc2ccccc2)c2ccccc21 (stereo not drawn),3.3,
CCCCCCCCN1C(=O)[C@@H](CC(=O)NCCCN2CCCC2=O)C[C@@]2(C(=O)OC)C1=C[C@H](C(C)C)O[C@@H]2C1CC1,0.1,
C#CCNC(=O)C[C@H]1C[C@@]2(C(=O)OC)C(=C[C@H](COCc3ccccc3)O[C@@H]2C)N(CCc2ccc(OC)c(OC)c2)C1=O,-1.4,
CCC(CC)CN1CCC(CN2C(=S)NC[C@@H]2Cc2ccccc2)CC1,-2.5,
Cc1ccc(NC(=O)c2cccc(NC(=O)/C=C/c3ccco3)c2)cc1C,-1.7,
O=C(O)CCc1ccc(-c2ccccc2)n1CC(=O)O,-2.5,
CCC[C@H]1[C@@H](OC(=O)NCc2cccs2)CC[C@@]23CCCN2C(=O)CCC[C@@H]13,-4.7,
Oc1c(Cl)cc(CN2CCOCC2)c2cccnc12,2.2,
CC(C)[C@H]1/C(=C/C2CC2)N2C(=O)C[C@H](c3cccc(C(F)(F)F)c3)N=C2N1Cc1ccc2c(c1)OCO2,4.1,
Fc1ccc(CC2CCN(c3ncnc4sccc34)CC2)cc1,-0.2,
Clc1ccc(CN2CCN(N=Cc3ccncc3)CC2)cc1,-3.1,
COC(=O)C1=C(C)N(Cc2ccccc2C(F)(F)F)C(=NCc2ccc(OC)cc2)NC1c1cccc(F)c1 (stereo not drawn),14.3*,TbREL1 confirm=19.0*
COc1cc(C(=O)N2CCN(c3cccc(C)c3C)CC2)ccc1OCC(=O)N1CCOCC1,12.6*,TbREL1 confirm=0.3
O=C(/C=C/c1cccnc1)c1ccc([N+](=O)[O-])cc1,11.5*,TbREL1 confirm=11.0
SMILES,TbREL1 inh,others
Brc1ccccc1Cn1nnc(-c2ccc(N3CCOCC3)cc2)n1,1.3,
COCC(=O)N(Cc1ccccc1)c1ccccc1C(=O)Nc1cc(OC)ccc1OC,-0.4,
COc1ccc(C[C@H]2CN3C(=NC[C@@H]3C(C)C)N2C[C@H](C)NC(=O)c2ccc(C)c(Br)c2)cc1,13.1*,TbREL1 confirm=19.7*
O=C(Cc1ccccc1)NCCN1CCCC1,-0.5,
CN(C)CCCN(C(=O)c1ccc(S(=O)(=O)N2CCCCC2)cc1)c1nc2cc3c(cc2s1)OCO3,10.9,
NS(=O)(=O)c1ccc(NC(=O)CCC(=O)N2CCOCC2)cc1,14.7*,TbREL1 confirm=2.4
C#CCNC(=O)C[C@H]1C[C@@]2(C(=O)OC)C(=C[C@H](C3CCCC3)O[C@@H]2C)N(Cc2cccc3ccccc23)C1=O,-3.0,
COc1ccccc1/C=C/C(=O)NNC(=O)c1cccs1,11.5*,TbREL1 confirm=4.4
CSCCCNC(=O)Cn1nc(Cc2ccncc2)c2ccccc2c1=O,-3.6,
Nc1cccc(Nc2ccccc2)c1,-2.5,
CCC(=O)NC(c1cccs1)c1ccc2cccnc2c1O (stereo not drawn),-0.1,
C[C@@H]1CCN(C2CC2)S(=O)(=O)c2c(cccc2N2CCC[C@@H]2C)O1,-0.2,
O=C(O)c1cc(C(=O)O)c(-c2ccccc2)c(C(=O)O)c1,0.3,
COc1ccc(CN2C(=O)c3cccnc3C2Nc2cc(Cl)ccc2OC)cc1 (stereo not drawn),31.8*,TbREL1 confirm=41.3*
CCCSc1nnc(NC(=O)CSc2sc3c(O)cc(=O)[nH]c3c2C#N)s1,27.1*,TbREL1 confirm=16.1*
O=C(O)CCCNC(=O)Cc1ccccc1,16.9*,TbREL1 confirm=-0.5
CN(C)S(=O)(=O)c1cccc(C(=O)N/N=C\c2cccc(C#N)c2)c1,0.8,
O=C(Nc1ccc(Cl)cc1)O[C@@H]1CC[C@@]23CCCN2C(=O)CCC[C@H]3C1,-4.5,
Cc1cccc(Cn2cc(COC(=O)Nc3ccc(F)cc3)nn2)c1,15.5*,TbREL1 confirm=-0.5
COCCN(C(=O)/C=C/c1ccccc1)c1c(N)n(Cc2ccccc2)c(=O)[nH]c1=O,1.9,
C[C@H]1[C@@H](OC(=O)Nc2ccc(C#N)cc2)CC[C@@]23CCCN2C(=O)CCC[C@@H]13,4.6,
CCOc1ccc2nc(N(CCCN(C)C)C(=O)c3ccc(S(=O)(=O)N4CCCC4)cc3)sc2c1,0.8,
C[C@@H]1O[C@@H](Oc2c(-c3cc(O)c(O)c(O)c3)oc3cc(O)cc(O)c3c2=O)[C@H](O)[C@H](O)[C@H]1O,53.9*,TbREL1 confirm=35.6*
COC(=O)[C@@H](N[C@H](/C=C/c1ccccc1)[C@@H](O)Cc1ccccc1)c1ccccc1,-5.0,
COc1ccc(CN(C)CCc2ccccn2)c(OC)c1OC,18.5*,
SMILES,TbREL1 inh,others
COc1cc(C(=O)/C=C/c2cccnc2)c([N+](=O)[O-])cc1OC,2.0,
CN(C)S(=O)(=O)c1cccc(C(=O)N/N=C\c2ccnc3ccccc23)c1,-0.7,
c1ccc(CCSc2nnc(-c3cccnc3)n2Cc2ccccc2)cc1,-1.6,
O=C(C[n+]1cc(-c2ccccc2)n2c1CCC2)c1cccs1,-0.1,
CC1(C)Oc2ccc(C(=O)N3CCCC3)cc2NC1=O,0.0,
Cc1ccc(O)c(NC(=O)c2cccc(S(=O)(=O)N3CCCCC3)c2)c1,-4.2,
O=c1c(-c2ccc(O)cc2)coc2cc(OC3OC(CO)C(O)C(O)C3O)cc(O)c12 (stereo not drawn),0.0,
COC(=O)[C@]12C[C@H](CC(=O)NCc3ccc(C)o3)C(=O)N(CCC3=CCCCC3)C1=C[C@H](C1CCCC1)O[C@@H]2C,-0.7,
O=C(Nc1cccc(Br)c1)OC1CC2CC1[C@H]1CCCCN1[C@H]2Cc1ccccc1 (stereo partly drawn),1.8,
COC(=O)C1=C(C)N(Cc2ccccc2)C(=S)NC1c1ccc(Cl)cc1 (stereo not drawn),-7.5,
Cc1ccc(Cn2c(=O)n(Cc3ccc(C(=O)NCC4COC4)cc3)c(=O)c3ccccc32)cc1,10.6,
Cn1cccc1CC(=O)NN=Cc1cccc(F)c1,0.7,
COc1ccc(/C=N/NC(=O)c2cccnc2)cc1,1.5,
COc1ccc([C@H]2OC(=O)C[C@H]2C(=O)N2CCCC2)cc1OC,1.1,
COc1ccc2nc(C)cc(Nc3ccccc3O)c2c1,1.6,
O=C(Cn1nnc(-c2ccncc2)n1)Nc1ccc(Cl)cc1,0.1,
CN(C(=O)/C=C/c1ccco1)c1ccccc1C(=O)O,1.9,
O=C(NCc1ccc(F)c(F)c1)C1C2C=CC3(CN(Cc4ccccc4)C(=O)C13)O2 (stereo not drawn),-2.1,
CCCCOCCCNC(=O)C[C@H]1C[C@@]2(C(=O)OC)C(=C[C@H](C(C)(C)C)O[C@@H]2C)N(Cc2ccc(Cl)cc2Cl)C1=O,2.5,
CCOc1ccc(-n2c(SCC(=O)Nc3cc4oc5ccccc5c4cc3OC)nnc2-c2cccc(Cl)c2)cc1,1.3,
